The text below walks through data of PubChem BioAssay (Tox21).

Inconclusive results are not listed. The source made the active and inactive calls. Calls come from the whole dose curve; as a rule, active = well fitted activation curve with a large enough effect in the signal ratio in the repeat runs (not every such curve was filed as active); inconclusive = weak or mixed curves, or effect the other way; inactive = flat fitted curve, though single readings scatter; the % refers to the signal ratio.

The nature of the assay: qHTS assay to identify small molecule agonists of the endoplasmic reticulum stress response signaling pathway (AID 1159516). The conditions noted are these: ESRE-bla HeLa, ER stress beta-lactamase reporter, 5 h; series mostly up to 61 µM. The text has this:
National Center for Advancing Translational Sciences [NCATS]
NIH Chemical Genomics Center [NCGC]
U.S. Environmental Protection Agency [EPA]
National Institutes of Environmental Health Sciences [NIEHS]
National Toxicology Program [NTP]
U.S. Food and Drug Administration [FDA]
Endoplasmic Reticulum (ER) plays an important role in cellular signaling, protein folding/maturation, stress response, lipid biosynthesis, calcium storage and release etc. Under stress conditions, proteins in ER misfold or unfold, and leading to the expression of ER stress responsive genes. ER stress has been associated with a variety of pathophysiological conditions such as cancer, inflammation, neurodegenerative diseases, diabetes, ischemic heart disease etc. To identify the compounds that induce ER stress response, an ER stress reporter cell line, CellSensor ESRE-bla HeLa (Life Technologies, Carlsbad, CA) containing a beta-lactamase reporter gene under control of the Endoplasmic reticulum Stress Response Element (ESRE) was used to screen Tox21 10K compound library.
Tox21 Assay Protocol Summary:
ESRE-bla HeLa cells were dispensed at 1,500 cells/6 uL of assay medium per well into black wall/clear-bottom 1536-well plates using a Multidrop Combi (ThermoFisher Scientific, Waltham, MA) dispenser. After the assay plates were incubated at 37 C and 5% CO2 for an overnight, 23 nL of compounds dissolved in DMSO, positive controls or DMSO only was transferred to the assay plate by a Pintool station (Kalypsys, San Diego, CA). The assay plates were incubated at 37 C and 5% CO2 for 5 hr. One uL of LiveBLAzer B/G FRET substrate (Life Technologies) was added using a Flying Reagent Dispenser (Aurora Discovery, San Diego, CA) and the plates were incubated at room temperature for 2 hr. Fluorescence intensity (405 nm excitation, 460 nm and 530 nm emissions) was measured using an Envision plate reader (PerkinElmer, Shelton, CT).
In general terms: Quantitative high-throughput screening tests each substance at several concentrations.
Regarding `CCOC(=O)C(C)Oc1ccc(Oc2nc3ccc(Cl)cc3o2)cc1` (stereo not given), the call was inactive.
`CC1=C(C=O)C(C)(C)CCC1`: the call was inactive.
Consider `CCC(C)(O)CCC=C(C)C` (stereo not given), for which the result was inactive.
The same measure for `Cc1oncc1C(=O)Nc1ccc(C(F)(F)F)cc1`: “inactive”.
Take `C[Si]1(C)O[Si](C)(C)O[Si](C)(C)O1`: the molecule was called inactive.
As for `C=CC(C)=CCC=C(C)C`, the molecule was called inactive.
Regarding `C/C=C(\C)C(=O)OCCC(C)CCC=C(C)C` (stereo not given), the molecule was classed as inactive.
In the case of `Oc1ccc(Nc2ccccc2)cc1`, the call was inactive.
With `CCCCC1C(=O)N(c2ccccc2)N(c2ccc(O)cc2)C1=O` (stereo not given) the entry was “inactive”; with `CC(C)OCC1CO1` (stereo not given), “inactive”.
`O=C(c1ccc(O)cc1)c1ccc(Cl)cc1`: the call was inactive.
As to `CCN(CC)CCNC(=O)c1ccc(NC(C)=O)cc1`, the result was inactive.
With `COC(=O)[C@@H]1CC2=CC(=O)CC[C@]2(C)[C@@]23O[C@@H]2C[C@@]2(C)[C@@H](CC[C@@]24CCC(=O)O4)[C@H]13` the entry was “inactive”; with `CC1=C(/C=C/C(C)=C\C=C\C(C)=C\C(=O)O)C(C)(C)CCC1`, “inactive”; with `CC1=NN(c2ccc(C(=O)O)cc2)C(=O)C1`, “inactive”.
With `C/C=C/C=C/CCCCCCCO` the entry was “inactive”; with `OCC1CC=CCC1` (stereo not given), “inactive”.
Regarding `CCCOCCOCCO`, the result was inactive.
With `CCn1cc(C(=O)O)c(=O)c2cc(F)c(N3CCNCC3)nc21` the entry was “inactive”; with `COc1cc2ncnc(Nc3ccc(F)c(Cl)c3)c2cc1OCCCN1CCOCC1`, “inactive”; with `COc1cc2c(cc1OC)-c1cc(=Nc3c(C)cc(C)cc3C)n(C)c(=O)n1CC2`, “inactive”.
On to `O=C(CS)OCCOC(=O)CS`, for which the molecule was classed as inactive.
As to `O=C(CCC1CCN(Cc2ccccc2)CC1)c1ccc2c(c1)NCCCC2`, the call was inactive.
Turning to `CNC(=O)N(c1ccccc1)c1ccccc1`, the molecule was called inactive.
Turning to `CC1CC(O)CC(C)(C)C1` (stereo not given), the outcome was inactive.
With `CN(C)CCOC1=Cc2ccccc2Sc2ccc(Cl)cc21` the entry was “inactive”; with `CC(C)=CC=O`, “inactive”; with `CC#N`, “inactive”.
The same measure for `O=C(O)c1ccccc1NCCc1ccccc1`: “inactive”.
Turning to `O=C(O)Cc1ccc(-c2ccccc2)cc1`, the result was inactive.
In the case of `CCCC1C(CC)=CC(CC)=CN1c1ccccc1` (stereo not given), the outcome was inactive.
For `Cc1nc2ccccc2s1`, the molecule was called inactive.
Regarding `Cc1ccc(S(=O)(=O)NC2CCCCC2)cc1`, the molecule was called inactive.
`O=C(O)c1ccc(CO)o1`: the outcome was inactive.
With `O=C(C(=O)c1ccccc1)c1ccccc1` the entry was “inactive”; with `CC(C)c1nnc2ccc(-c3ocnc3-c3cc(F)ccc3F)cn12`, “inactive”; with `CCCCCCCCSCCO`, “inactive”.
As to `O=C(CCCN1CCN(c2ccc(F)cc2)CC1)NC1c2ccccc2CSc2ccccc21` (stereo not given), the outcome was inactive.
For the molecule `O=C(CCCCCCCCC#CI)Oc1ccccc1`, the molecule was called inactive.
With `CC(=N\O)/C(C)=N/O`, the molecule was classed as inactive.
